# Laboratory results: PubChem BioAssay (NCI)
# The panel holds about 83,000 compounds, 20% with a hit somewhere; the sample as a whole holds those more often.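 Treatment: one concentration, 48 hours, 96-well format. Scoring: percent growth, with anything below 10 considered active.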 Calls of active or inactive are those of the source.
# Tested on: HCC-2998 colon
# Assay: NCI-60 one-dose screen, 48 h (100 = growth as untreated, 0 = no growth, -100 = all killed)
# Settings: 10 µM
row,SMILES,growth
1,COc1ccc(-c2nc(-c3nc4cc(Cl)c(Cl)cc4[nH]3)c3ccccn23)cc1,76.4% (inactive)
2,Cc1ccc(CC#N)cc1C,103% (inactive)
3,O=C1/C(=C\c2ccc(Cl)cc2)CN(C(=S)Nc2ccccc2)C/C1=C\c1ccc(Cl)cc1,-89% (active)
4,C#Cc1ccc(-n2c(/C=C/c3ccc4ccccc4n3)nc3ncccc3c2=O)cc1,-75.3% (active)
5,N#CCCN1C/C(=C/c2ccccc2)C(=O)/C(=C/c2ccccc2)C1,-81% (active)
6,CCC(=O)N1C/C(=C/c2ccc(OC)cc2)C(=O)/C(=C/c2ccc(OC)cc2)C1,-84% (active)
7,Cc1ccc(C)c(C(O)(c2cc(C)ccc2C)C2(O)CCCCC2)c1,108% (inactive)
8,O=C1/C(=C\c2ccc(F)cc2)CN(C(=O)c2ccc([N+](=O)[O-])cc2)C/C1=C\c1ccc(F)cc1,-79.1% (active)
9,CC(=O)OCc1cc(-c2nc3ccccc3[nH]c2=O)nn1-c1ccc(Cl)cc1,87% (inactive)
10,O=C1/C(=C\c2ccc(Cl)cc2)CN(C(=O)c2ccccc2)C/C1=C\c1ccc(Cl)cc1,-71.8% (active)
11,CC(C)(C)c1cc(Br)cc(C(C)(C)C)c1O,103% (inactive)
12,C#Cc1ccc(-n2c(/C=C/c3ccc(C(F)(F)F)cc3)nc3ncccc3c2=O)cc1,18.7% (inactive)
13,CC/C(=C(/c1ccc(OCCN(C)C)cc1)c1ccc(OC(=O)CCCCC(=O)c2c(C)[nH]c(/C=C3\N=C(c4ccc[nH]4)C=C3OC)c2C)cc1)c1ccccc1,76.6% (inactive)
14,CSc1nn(-c2ccccc2)c2ncnc(Oc3ccccc3)c12,102% (inactive)
15,COc1cc(/C=C\c2cc(OC)c(OC)c(OC)c2)cc(NS(=O)(=O)c2ccc(Cl)cc2)c1OC,18.6% (inactive)
16,COc1ccc(/C=C2/CN(CCC#N)C/C(=C\c3ccc(OC)cc3)C2=O)cc1,-82.3% (active)
17,c1ccc(CP(Cc2ccccc2)c2ccccc2)cc1,101% (inactive)
18,COc1ccc(-c2nc(-c3nc4cc(Cl)c(F)cc4[nH]3)c3ccccn23)cc1,72.2% (inactive)
19,Cc1nc2ccccc2c(N)c1-c1cc(C)c2c(C)nc3ccccc3c2n1,-35% (active)
20,CC1(C)CCC(=NNC(N)=S)CC1,101% (inactive)
21,Nc1nc(Nc2ccccc2)n[nH]1,98.1% (inactive)
22,CCOC(=O)N1C/C(=C/c2ccc(OC)cc2)C(=O)/C(=C/c2ccc(OC)cc2)C1,-92.5% (active)
23,CC(=O)n1c(-c2ccc(Cl)c(Cl)c2)cn(-c2ccc(Cl)cc2)c1=O,21.6% (inactive)
24,N=C(N)c1ccc(-c2ccc(-c3ccco3)o2)cc1,-28.3% (active)
25,COc1ccc(/C=C/C(C)=N/OCC(=O)O)cc1,105% (inactive)
